# Test results taken from ChEMBL document CHEMBL2218924, “A broad activity screen in support of a chemogenomic map for kinase signalling research and drug discovery” (Biochem J, 2013).
# Target: Tyrosine-protein kinase Fes/Fps (Homo sapiens) (UniProt P07332)
# Settings: at 1 µM
# Sequence of Tyrosine-protein kinase Fes/Fps (Homo sapiens) (P07332 whole entry): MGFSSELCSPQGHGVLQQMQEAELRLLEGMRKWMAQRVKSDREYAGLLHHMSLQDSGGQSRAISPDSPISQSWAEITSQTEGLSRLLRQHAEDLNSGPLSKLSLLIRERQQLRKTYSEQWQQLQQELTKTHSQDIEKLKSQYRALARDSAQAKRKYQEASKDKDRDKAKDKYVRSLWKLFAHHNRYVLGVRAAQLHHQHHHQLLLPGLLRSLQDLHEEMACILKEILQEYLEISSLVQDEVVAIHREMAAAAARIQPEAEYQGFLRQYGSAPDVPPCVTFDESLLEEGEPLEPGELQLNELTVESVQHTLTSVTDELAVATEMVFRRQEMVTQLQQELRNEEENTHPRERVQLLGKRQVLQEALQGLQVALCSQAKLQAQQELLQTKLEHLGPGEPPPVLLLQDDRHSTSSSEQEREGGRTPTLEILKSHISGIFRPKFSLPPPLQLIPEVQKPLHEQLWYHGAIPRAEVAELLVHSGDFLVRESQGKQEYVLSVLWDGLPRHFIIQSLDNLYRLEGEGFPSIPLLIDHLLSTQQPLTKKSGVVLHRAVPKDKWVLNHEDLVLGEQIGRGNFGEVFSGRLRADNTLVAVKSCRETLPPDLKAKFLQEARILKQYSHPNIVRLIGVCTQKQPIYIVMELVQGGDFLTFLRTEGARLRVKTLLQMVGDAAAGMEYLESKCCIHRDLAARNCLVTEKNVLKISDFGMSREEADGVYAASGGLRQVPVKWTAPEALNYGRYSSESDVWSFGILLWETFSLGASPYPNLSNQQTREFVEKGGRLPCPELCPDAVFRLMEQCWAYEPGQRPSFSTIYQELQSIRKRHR
row,SMILES,residual activity [%]
1,CC(=O)O/N=C1\C(=C2\C(=O)Nc3cc(Br)ccc32)Nc2ccccc21,107
2,Oc1n[nH]c2nnc(-c3c(-c4ccccc4)nn4ccccc34)cc12,92
3,Cn1cnc2cc3c(Nc4cccc(Br)c4)ncnc3cc21,132
4,O=C(O)c1ccc2c3c1cccc3c(=O)n1c3ccccc3nc21,98
5,Nc1nc(Nc2ccc(S(N)(=O)=O)cc2)nn1C(=S)Nc1c(F)cccc1F,2
6,CCC(=O)Nc1ccc2ncnc(Nc3cccc(Br)c3)c2c1,115
7,CO[C@H]1C[C@@H]2CC[C@@H](C)[C@@](O)(O2)C(=O)C(=O)N2CCCC[C@H]2C(=O)O[C@H]([C@H](C)C[C@@H]2CC[C@@H](O)[C@H](OC)C2)CC(=O)[C@H](C)/C=C(\C)[C@@H](O)[C@@H](OC)C(=O)[C@H](C)C[C@H](C)/C=C/C=C/C=C/1C,106
8,O=C1NC(=O)/C(=C/c2ccc3c(c2)OC(F)(F)O3)S1,128
9,O=C1Nc2ccccc2/C1=C1/Nc2ccccc2/C1=N\OCCC(O)CO (stereo not given),71
10,O=c1c2ccccc2[nH]c(=S)n1CCN1CCC(=C(c2ccc(F)cc2)c2ccc(F)cc2)CC1,117
11,CC(C)n1cnc2c(NCc3ccccc3)nc(NCCCO)nc21,94
12,Cc1nc2cc3nc(-c4cccs4)cnc3cc2n1C,134
13,COc1cc2ncnc(Nc3ccc(O)c(Br)c3)c2cc1OC,95
14,CCOc1cc2ncnc(Nc3cccc(Br)c3)c2cc1OCC,112
15,Cn1cc(/C=C2\C(=O)Nc3ccc(S(N)(=O)=O)cc32)c2ccccc21,40
16,COc1ccc(CNc2nc(N(CCO)CCO)nc3c2ncn3C(C)C)cc1,62
17,O=c1cc(-c2cccc3c2Sc2ccccc2S3)oc(N2CCOCC2)c1,94
18,O=C(Nc1cccc(Nc2nccc(Nc3cccc(C(F)(F)F)c3)n2)c1)C1CC1,84

row,SMILES,residual activity [%]
1,CCN(CC)CCCCN1c2ccccc2Oc2ccc(Cl)cc21,129
2,Nc1cccc(-c2cc3c(Oc4cccc(O)c4)ncnc3[nH]2)c1,13
3,COc1ccc(OC)c2c(=S)c3ccccc3[nH]c12,89
4,COc1cccc(-c2cc(=O)c3ccccc3o2)c1N,94
5,CNc1cc2c(Nc3cccc(Br)c3)ncnc2cn1,116
6,CC(C)n1cnc2/c(=N/c3cccc(Cl)c3)nc(NCCO)[nH]c21,58
7,CN(C)c1ccc(/C=C2\C(=O)Nc3ccccc32)cc1,113
8,N#C/C(=C(\N)Sc1ccc(N)cc1)c1ccccc1C(F)(F)F,93
9,O=C1Nc2cc(Br)ccc2/C1=C1/Nc2ccccc2/C1=N\O,79
10,Ic1cccc(CSc2nnc(-c3ccncc3)o2)c1,88
11,O=C1NC(=O)c2cc(Nc3ccc(F)cc3)c(Nc3ccc(F)cc3)cc21,112
12,O=C1c2ccccc2-[n+]2ccc3c([nH]c4ccccc43)c21,89
13,COc1ccc(S(=O)(=O)N(CCO)c2ccccc2CN(C)C/C=C/c2ccc(Cl)cc2)cc1,96
14,O=C1NC(=O)/C(=C\c2ccc3nccnc3c2)S1,108
15,Oc1ccc(Nc2nc(-c3ccc(Cl)cc3)cs2)cc1,106
16,O=C1NC(=O)c2c1c1c3ccccc3[nH]c1c1[nH]c3cc(Br)ccc3c21,100
17,Oc1c2ccccc2c2c3c(cccc13)N=N2,34
